Hits are enriched below; roughly 6.2% of the tested compounds scored in any of these assays.
RORg inh – qHTS for inhibitors of ROR gamma transcriptional activity. Drosophila S2 Gal4-RORgamma UAS-luciferase reporter, 20 h. Potency, µM (series often up to 53.6 µM), for inactives: at the top dose activity change, negative = inhibition, most hits filed as inhibitors. hit rate 5.4% among 310,000. Nuclear receptor ROR-gamma (Mus musculus), P51450; also: nearly all actives have a fitted effect of over 60% in size
Target sequence (P51450 whole entry, looked up, the tested form may be a part): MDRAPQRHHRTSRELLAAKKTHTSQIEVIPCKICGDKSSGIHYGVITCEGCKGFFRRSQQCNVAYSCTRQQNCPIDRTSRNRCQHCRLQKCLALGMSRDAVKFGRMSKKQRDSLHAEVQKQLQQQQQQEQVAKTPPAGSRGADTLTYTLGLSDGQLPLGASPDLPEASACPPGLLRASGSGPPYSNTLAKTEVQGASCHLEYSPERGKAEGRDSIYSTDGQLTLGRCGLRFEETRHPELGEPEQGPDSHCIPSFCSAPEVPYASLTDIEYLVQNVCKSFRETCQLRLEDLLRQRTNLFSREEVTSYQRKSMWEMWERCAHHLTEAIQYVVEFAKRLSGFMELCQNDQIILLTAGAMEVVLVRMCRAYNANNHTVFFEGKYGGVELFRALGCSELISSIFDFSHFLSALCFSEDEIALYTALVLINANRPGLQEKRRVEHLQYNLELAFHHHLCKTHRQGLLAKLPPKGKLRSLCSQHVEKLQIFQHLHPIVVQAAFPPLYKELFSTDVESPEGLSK
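Stable Schneider cell line, Gal4 DNA-binding domain fused to ROR gamma, UAS-luciferase. Cmpd 1 hr RT → CuSO4 700 uM final → 20 hr RT → luciferase reagent 10 min → luminescence.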
Gal4-VP16 FLuc – VP16 counterscreen qHTS for inhibitors of ROR gamma transcriptional activity; hit rate 3.5% among 310,000; Drosophila S2 Gal4-VP16 UAS-luciferase, luminescence, 20 h; Potency, µM (doses to about 53.6 µM), for the others: at the top dose activity, negative = inhibition, usual class: inhibitors;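 also: Gal4-VP16 expression switched on by copper sulfate through the metallothionein promoter; nearly all actives have a fitted effect of over 50% in size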
Luc counter – Counterscreen for Luciferase (Kinase-Glo TM) Inhibition; Luciferin 4-monooxygenase (Photuris pensylvanica), Q27757; Kinase-Glo luciferase, ATP luminescence, 8 min; Potency, µM (highest dose often 38.3 µM), for the others: top-dose activity change, negative = inhibition, most hits filed as inhibitors; hit rate 0.28% among 200,000; also: nearly all actives have a fitted effect of over 60% in size
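Recombinant Kinase-Glo luciferase, 10 uM ATP (linear range), luciferin; imidazole pH 7.2 / KCl / MgCl2 / Tween / BSA buffer; 8 min RT; luminescence.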
The depositor's hits bear a star; ? = inconclusive; nt = no result given; ! = a repeat was not active; [ ] = remark or other dose. Calls follow the shape of the dose curve; as a rule, active = well fitted curve in the direction sought with a large enough effect; inconclusive = small, poorly fitted or top-dose-only effect, or another doubt; inactive = no such curve, though single readings can be large; an effect the other way counts as inactive or inconclusive. % is scaled to controls: 0 for no effect and ±100 for the full control effect; potency is read from the fitted curve at half-maximal effect.

SMILES | RORg inh | Gal4-VP16 FLuc | Luc counter
COc1cccc(C(=O)N2CCN=C2SCc2cccnc2)c1OC | -36% | -9% | 2%
COc1cc(OC)c(N(C)S(=O)(=O)c2cccc(C(=O)NC3=NCCS3)c2)cc1Cl | 10µM* | ? | nt
COC(=O)c1cc(S(=O)(=O)NCCCN2CCCC2=O)cn1C | -27% | -2% | nt
CCCn1c(C(C)Nc2nc(-c3ccc(Cl)c([N+](=O)[O-])c3)cs2)nc2ccccc21 (configuration not stated) | 13µM* | ? | nt
O=C(c1ccc(N2CCCCC2)c([N+](=O)[O-])c1)N1CCOCC1 | 19% | -5% | 0%
CS(=O)(=O)N1CCc2cc(S(=O)(=O)NCCNS(=O)(=O)c3ccc4c(c3)CCN4S(C)(=O)=O)ccc21 | 2% | -4% | 0%
CCN(CC)CCCNC(=O)CCC(=O)NNc1nc2ccccc2c2nc(C)nn12 | 18µM* | ? | -5%
Fc1c(F)c(F)c(N/N=C/c2c[nH]c3ccccc23)c(F)c1F | -14% | -14% | 0%
CC1(C)C=C(c2ccc(C=O)s2)CC(C)(C)N1C=O | 9% | 13% | 5%
CCN(CC)CCC(c1ccc(OC)cc1)c1c(OC)cc(OC)c2c(C)cc(=O)oc12 (configuration not stated) | -17% | -16% | nt
Cc1nnc(NC(=O)c2cc(-c3ccncc3)nc3c(C)cccc23)s1 | 14% | -8% | nt
Cc1oc2cc(OCc3cnn(-c4ccccc4)c3)ccc2c(=O)c1Oc1ccccc1F | 32% | -13% | -2%
CCNc1nc(N)c(C(=O)c2ccc(Cl)s2)s1 | -7% | ? | -3%
CCN(CC)C(=S)SSC(=S)N(CC)CC | 1.1µM* | 1µM* | -5%
CCCCC(=O)NC(c1cccs1)c1cc(Cl)c2cccnc2c1O (configuration not stated) | 2.5µM* | 3.5µM* | 0%
COc1cc2c(cc1OC)C(C(=O)NC(C)c1ccccc1)CC(=O)N2 (configuration not stated) | -1% | -1% | nt
CCN(Cc1ccncc1)Cc1cn[nH]c1-c1cc(OC)c(OC)c(OC)c1 | -1% | 3% | 5%
Fc1ccc(/C=C\c2nccc3c2[nH]c2ccccc23)cc1 | 1.8µM* | ? | -9%
O=C(CCNC(=O)c1ccccc1Cl)Nc1cc(C(F)(F)F)ccc1N1CCCC1 | 0% | -5% | nt
Oc1ccc(NC(=S)N=Nc2c(O)[nH]c3ccc(Br)cc23)cc1 | 10µM* | ? | -2%
CC1CCN(S(=O)(=O)c2cccc(C(=O)Nc3nccs3)c2)CC1 | 11µM* | ? | 3%
COc1cc(C/C=C/c2ccccc2)c(OC)cc1O | ? | -14% | -3%
CSc1cccc(NC(=O)COc2cccc3ccccc23)c1 | 5% | 6% | -3%
CC(=O)Nc1ccc(S(=O)(=O)Nc2c(NC3CCCCC3)c3ccccc3oc2=O)cc1 | -22% | -23% | nt
Cc1cccc(NC(=S)N2CCCC2)c1 | -20% | -1% | nt
SMILES | RORg inh | Gal4-VP16 FLuc | Luc counter
Cc1ccc(C2CC2c2n[nH]c(=S)n2-c2cccc(C)c2)cc1 (configuration not stated) | 3.2µM* | 6.3µM* | -6%
Cc1csc(NC(=O)c2ccc(Br)s2)n1 | 10µM* | ? | nt
CCN(CC)C(=S)Nc1ccc(Cl)c(Cl)c1 | 18µM* | ? | -6%
COc1ccc(Br)cc1/C=C/c1ccc2cccc(O)c2n1 | 4.5µM* | ? | nt
CC(C)C[C@@H](NC(=O)[C@H](Cc1ccccc1)NC(=O)c1cnccn1)B(O)O | 0.0079µM* | ? | nt
Cn1c(C(C(=O)NCC2CCCO2)N(CCc2ccccc2)C(=O)Cn2nnc3ccccc32)nc2ccccc21 (configuration not stated) | 19% | 10% | 2%
CN(CC(=O)N1CCCC1)S(=O)(=O)c1cc(Cl)ccc1Cl | -6% | -15% | -2%
CCCn1nc([N+](=O)[O-])c(C(C#N)c2nc3ccccc3o2)c(Cl)c1=O (configuration not stated) | -26% | ? | -9%
O=C(COC(=O)C1CCN(S(=O)(=O)c2cccc3cccnc23)CC1)c1ccccc1 | 1% | 7% | 3%
COc1ccc(C2/C(=C(/O)c3ccc(C)cc3)C(=O)C(=O)N2CC2CCCO2)cc1OC (configuration not stated) | 5% | 4% | -2%
Cc1ccc(-n2cc(-c3ccccc3)c3c(=O)[nH]cnc32)cc1 | 4% | 12% | 1%
CSc1cccc(NC(=S)N(CCC(C)C)C2CCN(C(C)C)CC2)c1 | 13µM* | ? | 3%
COC(=O)c1ccc(C(NC(=O)OCc2ccccc2)/C(F)=C/[C@@H](C)C(=O)NCCO)cc1 (some centres not stated) | 7% | -6% | -2%
Cc1ccc(N)cc1O | -4% | 14% | nt
COc1cccc(-n2c(CN3CCN(c4ccccc4)CC3)nc3ccc([N+](=O)[O-])cc3c2=O)c1 | -6%[10 µM] | -7% | 1%
CN1CCN(NC(=O)c2cccc(C(F)(F)F)c2)CC1 | -11% | 3% | nt
COC(=O)c1ccc(-n2nnnc2SCC(=O)Nc2cc(OC)ccc2OC)cc1 | 18%[10 µM] | -24% | 2%
C=CCN1C(=O)C(CC(=O)Nc2ccccc2)SC1=Nc1ccc(S(N)(=O)=O)cc1 (configuration not stated) | ? | -5% | 2%
CCCCN1C(=S)NC[C@@H]1Cc1cccc2ccccc12 | 3.2µM* | 11µM* | nt
O=C(Cc1ccc(Cl)cc1)Nc1ccccn1 | 6% | 8% | nt
CCC1C(=O)C(CC)C(c2ccccc2)NC1c1ccccc1 (configuration not stated) | 0.28µM* | 1% | nt
Cc1cc(Cl)cc(Cl)c1OCC(=O)NCc1ccco1 | ? | ? | -6%
COc1ccc(-c2noc3c2-c2nc(-c4ccccc4F)sc2CC3)cc1 | 2% | 1% | nt
COc1ccc(NC(=O)c2ccccc2NC(=O)NC2CCCCC2)cc1 | 4% | -4% | -2%
O=C(CCc1nnc(-c2ccc(-c3ccccc3)cc2)o1)N1CCCCC1 | 22% | -9% | nt
SMILES | RORg inh | Gal4-VP16 FLuc | Luc counter
CCCCC[C@H](O)/C=C/[C@H]1OC(O)C[C@H](O)[C@@H]1C/C=C\CCCC(=O)O (some centres not stated) | 4% | 6% | 3%
Cc1ccc(SCC(=O)NCc2ccccc2)cc1 | 6% | 3% | nt
OB(O)O | -13%[10 µM] | 6% | nt
Cc1nn2c(NCCCN(C)C)c3c(nc2c1-c1ccccc1)CCC3 | 11µM* | -20% | 1%
CCOc1ccc(NC(C)=O)cc1 | 0% | -3% | -5%
COc1cc2c(cc1OC)C(C(=O)c1ccc(OC)c(OC)c1O)=NCC2 | 0% | -9% | 0%
CN(C)S(=O)(=O)c1cccc(NC(=O)c2ccc(COc3ccccc3)cc2)c1 | -44% | 6.3µM* | nt
COc1ccc(C(=O)NC(=S)N2CCCCC2)cc1 | -21% | -8% | -6%
Cc1cc(C)c(C#N)c(SCC(=O)Nc2nonc2N)n1 | 24% | 22% | nt
